In PubChem BioAssay (NCATS):
Records with an inconclusive call do not appear. Calls of active or inactive are those of the source. Calls follow the shape of the dose curve; as a rule, active = well fitted cell-killing curve with a large enough effect; inconclusive = small, poorly fitted or top-dose-only effect; inactive = flat fitted curve, though single readings scatter.

experiment: Cell Viability - LYMP2-021 (AID 974); conditions: LYMP2-021 lymphoblastoid cells viability; series mostly up to 92.2 µM; activity change, negative = cytotoxicity: at the top concentration;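 also: compound exposure lasts 24 hours at 37 °C; nearly all actives have a fitted effect of over 55% in size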; also: potency is read from the fitted curve at half-maximal effect; as to activity change, negative = cytotoxicity: % is scaled to controls: 0 for no effect and ±100 for the full control effect
Procedure, shortened: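 Loss of cellular ATP, measured with a luciferase-based CellTiter-Glo readout, serves as the toxicity signal in human lymphoblastoid cells treated for 24 hours at 37 C. Potency is reported as AC50 from a standard Hill model.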

Structure (SMILES)	Potency	activity change, negative = cytotoxicity
O=C(O)COc1ccc(Cl)cc1Cl	inactive	–
ClC1=C(Cl)C2(Cl)C3C4C=CC(C4)C3C1(Cl)C2(Cl)Cl (configuration not stated)	63.1 µM (active)	–
O=S1OCC2C(CO1)C1(Cl)C(Cl)=C(Cl)C2(Cl)C1(Cl)Cl (configuration not stated)	–	-28.5% (inactive)
CCOCN(C(=O)CCl)c1c(C)cccc1CC	50.1 µM (active)	–
CCNc1nc(Cl)nc(NC(C)C)n1	–	-0.217% (inactive)
C=CCc1ccc(OC)cc1	–	-1.19% (inactive)
ClC1=C(Cl)C2(Cl)C3C4CC(C5OC45)C3C1(Cl)C2(Cl)Cl (configuration not stated)	39.8 µM (active)	–
ClC(Cl)=C(c1ccc(Cl)cc1)c1ccc(Cl)cc1	inactive	–
C/C=C/c1ccc2c(c1)OCO2	–	-14.1% (inactive)
C=CCc1ccc2c(c1)OCO2	–	2.81% (inactive)
COP(=S)(OC)Oc1ccc([N+](=O)[O-])cc1	–	-2.81% (inactive)

experiment: Cell Viability - LYMP2-023 (AID 975); conditions: LYMP2-023 lymphoblastoid cell viability; series mostly up to 92.2 µM; activity change, negative = cytotoxicity: at the top concentration; also: nearly all actives have a fitted effect of over 55% in size; also: potency is read from the fitted curve at half-maximal effect;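 as to activity change, negative = cytotoxicity: cellular ATP measured by luciferase luminescence as viability proxy; plate controls were DMSO only for no effect and 92 µM tetraoctylammonium bromide control for full effect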
Procedure, shortened: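 Steps: seed 2500 human lymphoblastoid cells per well, incubate 5 hr at 37 C, add compound for 24 hr at 37 C, add CellTiter-Glo, hold 30 min at room temperature, read luminescence. AC50 derived by Hill modelling.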

Structure (SMILES)	Potency	activity change, negative = cytotoxicity
O=C(O)COc1ccc(Cl)cc1Cl	inactive	–
O=S1OCC2C(CO1)C1(Cl)C(Cl)=C(Cl)C2(Cl)C1(Cl)Cl (configuration not stated)	–	-17.6% (inactive)
c1ccc(N=Nc2ccccc2)cc1	–	-2.04% (inactive)
CNC(=O)O/N=C/C(C)(C)SC	–	-28.1% (inactive)
CCNc1nc(Cl)nc(NC(C)C)n1	–	-4.37% (inactive)
C=CCc1ccc(OC)cc1	–	-4.52% (inactive)
ClC1=C(Cl)C2(Cl)C3C(Cl)C=CC3C1(Cl)C2(Cl)Cl (configuration not stated)	–	-26.8% (inactive)
ClC1=C(Cl)C2(Cl)C3C4CC(C5OC45)C3C1(Cl)C2(Cl)Cl (configuration not stated)	39.8 µM (active)	–
ClC(Cl)=C(c1ccc(Cl)cc1)c1ccc(Cl)cc1	inactive	–
C/C=C/c1ccc2c(c1)OCO2	–	-0.458% (inactive)
C=CCc1ccc2c(c1)OCO2	–	0.0554% (inactive)
COP(=S)(OC)Oc1ccc([N+](=O)[O-])cc1	–	-14.1% (inactive)

experiment: Cell Viability - LYMP2-025 (AID 976); conditions: LYMP2-025 lymphoblastoid cell viability; series mostly up to 92.2 µM; activity change, negative = cytotoxicity: at the top concentration; also: potency is read from the fitted curve at half-maximal effect;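 as to activity change, negative = cytotoxicity: plate controls were DMSO only for no effect and tetraoctylammonium bromide control for full effect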
Procedure, shortened: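 Acute cytotoxicity is scored as a concentration-dependent fall in intracellular ATP, measured by luciferase luminescence, in human lymphoblastoid LYMP2-025 cells exposed to compound for 24 hours at 37 C. AC50 values come from standard Hill fits.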

Structure (SMILES)	Potency	activity change, negative = cytotoxicity
O=C(O)COc1ccc(Cl)cc1Cl	inactive	–
ClC1=C(Cl)C2(Cl)C3C4C=CC(C4)C3C1(Cl)C2(Cl)Cl (configuration not stated)	50.1 µM (active)	–
O=S1OCC2C(CO1)C1(Cl)C(Cl)=C(Cl)C2(Cl)C1(Cl)Cl (configuration not stated)	–	-19.8% (inactive)
c1ccc(N=Nc2ccccc2)cc1	–	-10.8% (inactive)
CNC(=O)O/N=C/C(C)(C)SC	–	-7.16% (inactive)
CCNc1nc(Cl)nc(NC(C)C)n1	–	-6.81% (inactive)
C=CCc1ccc(OC)cc1	–	-1.43% (inactive)
ClC1=C(Cl)C2(Cl)C3C(Cl)C=CC3C1(Cl)C2(Cl)Cl (configuration not stated)	–	-32% (inactive)
ClC1=C(Cl)C2(Cl)C3C4CC(C5OC45)C3C1(Cl)C2(Cl)Cl (configuration not stated)	50.1 µM (active)	–
ClC(Cl)=C(c1ccc(Cl)cc1)c1ccc(Cl)cc1	inactive	–
CCc1cccc(CC)c1N(COC)C(=O)CCl	–	-29.7% (inactive)
C/C=C/c1ccc2c(c1)OCO2	–	-10.1% (inactive)
C=CCc1ccc2c(c1)OCO2	–	6.67% (inactive)
COP(=S)(OC)Oc1ccc([N+](=O)[O-])cc1	–	-13.4% (inactive)

experiment: Cell Viability - LYMP2-002 (AID 977); conditions: LYMP2-002 lymphoblastoid cell viability, qHTS; series mostly up to 92.2 µM; activity change, negative = cytotoxic: at the top concentration;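 also: compound exposure lasted 24 h at 37 °C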; also: potency is read from the fitted curve at half-maximal effect;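 as to activity change, negative = cytotoxic: plate controls were DMSO only for no effect and 92 µM tetraoctylammonium bromide for full effect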
Procedure, shortened: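 In this qHTS viability screen, 2500 human lymphoblastoid cells per well receive compound for 24 hr at 37 C, and luciferase-based ATP luminescence gives the viability signal. Tetraoctylammonium bromide serves as positive control.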

Structure (SMILES)	Potency	activity change, negative = cytotoxic
O=C(O)COc1ccc(Cl)cc1Cl	inactive	–
c1ccc(N=Nc2ccccc2)cc1	–	-21.4% (inactive)
CCOCN(C(=O)CCl)c1c(C)cccc1CC	–	-24.9% (inactive)
CNC(=O)O/N=C/C(C)(C)SC	–	-10.4% (inactive)
CCNc1nc(Cl)nc(NC(C)C)n1	–	1.7% (inactive)
C=CCc1ccc(OC)cc1	–	-0.663% (inactive)
ClC1=C(Cl)C2(Cl)C3C4CC(C5OC45)C3C1(Cl)C2(Cl)Cl (configuration not stated)	31.6 µM (active)	–
ClC(Cl)=C(c1ccc(Cl)cc1)c1ccc(Cl)cc1	inactive	–
C/C=C/c1ccc2c(c1)OCO2	–	1.06% (inactive)
C=CCc1ccc2c(c1)OCO2	–	3.29% (inactive)
COP(=S)(OC)Oc1ccc([N+](=O)[O-])cc1	–	17% (inactive)

experiment: Cell Viability - LYMP2-006 (AID 978); conditions: LYMP2-006 lymphoblastoid cell viability, qHTS; series mostly up to 92.2 µM; activity change, negative = cytotoxicity: at the top concentration; also: nearly all actives have a fitted effect of over 60% in size; also: potency is read from the fitted curve at half-maximal effect; as to activity change, negative = cytotoxicity: % is scaled to controls: 0 for no effect and ±100 for the full control effect
Procedure, shortened: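 Potency values are Hill-fit AC50s for decreases in intracellular ATP (CellTiter-Glo luminescence). LYMP2-006 lymphoblastoid cells, 2500 per well, were exposed to compound in complete culture medium for 24 hr at 37 C.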

Structure (SMILES)	Potency	activity change, negative = cytotoxicity
O=C(O)COc1ccc(Cl)cc1Cl	inactive	–
ClC1=C(Cl)C2(Cl)C3C4C=CC(C4)C3C1(Cl)C2(Cl)Cl (configuration not stated)	39.8 µM (active)	–
c1ccc(N=Nc2ccccc2)cc1	–	-29.3% (inactive)
CCOCN(C(=O)CCl)c1c(C)cccc1CC	50.1 µM (active)	–
CNC(=O)O/N=C/C(C)(C)SC	–	8.15% (inactive)
CCNc1nc(Cl)nc(NC(C)C)n1	–	-7.95% (inactive)
C=CCc1ccc(OC)cc1	–	-6.9% (inactive)
ClC1=C(Cl)C2(Cl)C3C4CC(C5OC45)C3C1(Cl)C2(Cl)Cl (configuration not stated)	31.6 µM (active)	–
ClC(Cl)=C(c1ccc(Cl)cc1)c1ccc(Cl)cc1	inactive	–
C/C=C/c1ccc2c(c1)OCO2	–	-9.25% (inactive)
C=CCc1ccc2c(c1)OCO2	–	-0.917% (inactive)
COP(=S)(OC)Oc1ccc([N+](=O)[O-])cc1	–	-11.7% (inactive)

experiment: Cell Viability - LYMP2-007 (AID 979); conditions: LYMP2-007 lymphoblastoid cell viability; series mostly up to 92.2 µM; activity change, negative = cytotoxicity: at the top concentration;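 also: cells exposed to compound for 24 h before reading; nearly all actives have a fitted effect of over 60% in size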; also: potency is read from the fitted curve at half-maximal effect;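 as to activity change, negative = cytotoxicity: 0% = DMSO only and the negative end = 92 µM tetraoctylammonium bromide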
Procedure, shortened: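 Cells are seeded at 2500 per well and rested 5 hr. Compounds are then added over a concentration series for 24 hr at 37 C. CellTiter-Glo is added for 30 min at room temperature before luminescence reading.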

Structure (SMILES)	Potency	activity change, negative = cytotoxicity
O=C(O)COc1ccc(Cl)cc1Cl	inactive	–
ClC1=C(Cl)C2(Cl)C3C4C=CC(C4)C3C1(Cl)C2(Cl)Cl (configuration not stated)	–	-29.7% (inactive)
c1ccc(N=Nc2ccccc2)cc1	31.6 µM (active)	–
CCOCN(C(=O)CCl)c1c(C)cccc1CC	50.1 µM (active)	–
ClC1=C(Cl)C2(Cl)C3C4CC(C5OC45)C3C1(Cl)C2(Cl)Cl (configuration not stated)	31.6 µM (active)	–
C/C=C/c1ccc2c(c1)OCO2	–	-3.02% (inactive)
COP(=S)(OC)Oc1ccc([N+](=O)[O-])cc1	–	-1.14% (inactive)

experiment: Cell Viability - LYMP2-008 (AID 980); conditions: LYMP2-008 lymphoblastoid cell viability, qHTS; series mostly up to 92.2 µM; activity change, negative = cytotoxicity: at the top concentration; also: % is scaled to controls: 0 for no effect and ±100 for the full control effect; nearly all actives have a fitted effect of over 60% in size
Procedure, shortened: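 Cells seeded at 2500/well and rested 5 hr at 37 C; compounds added over a concentration range and incubated 24 hr at 37 C; CellTiter-Glo added, 30 min at room temperature; luminescence read and AC50 fitted with Hill model.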

Structure (SMILES)	Potency	activity change, negative = cytotoxicity
O=C(O)COc1ccc(Cl)cc1Cl	inactive	–
O=S1OCC2C(CO1)C1(Cl)C(Cl)=C(Cl)C2(Cl)C1(Cl)Cl (configuration not stated)	–	-12.4% (inactive)
CNC(=O)O/N=C/C(C)(C)SC	–	3.34% (inactive)
CCNc1nc(Cl)nc(NC(C)C)n1	–	7.88% (inactive)
C=CCc1ccc(OC)cc1	–	-5.91% (inactive)
ClC1=C(Cl)C2(Cl)C3C(Cl)C=CC3C1(Cl)C2(Cl)Cl (configuration not stated)	–	-27.4% (inactive)
ClC(Cl)=C(c1ccc(Cl)cc1)c1ccc(Cl)cc1	inactive	–
C/C=C/c1ccc2c(c1)OCO2	–	1.13% (inactive)
C=CCc1ccc2c(c1)OCO2	–	-5.53% (inactive)
COP(=S)(OC)Oc1ccc([N+](=O)[O-])cc1	–	0.7% (inactive)
